# This is a sample that favours compounds with a hit; in the whole collection about 2% have one here.
# 697 NFkB inh = inhibitors of PMA/ionomycin-induced NF-kB reporter, 697 cells, primary screen, B-cell NF-kB inhibitor project, cell-based, luminescence, uHTS. 0.33% of 330,000 active. 697 B-cell NF-kB luciferase reporter, 16 h. AID 435022, 2010. inhibition, % at 4 µM; in the data active = inhibition above about 35%
# COUP-TFII inh = NR2F2 transcriptional activity inhibitors, primary screen, cell-based, luciferase reporter, HEK293T, luminescence. inhibition, % at 8.6 µM. AID 686940, 2013. 0.7% of 370,000 active. HEK293T NGFI-A luciferase reporter. COUP transcription factor 2 (Homo sapiens), P24468;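 active = inhibition above a per-plate cutoff, mean inhibition of test wells between control levels plus 3 SD, cut at about 38% in these data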;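 note: cells cotransfected with COUP-TFII expression vector driving the NGFI-A reporter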
# Target sequence (P24468 whole entry, looked up): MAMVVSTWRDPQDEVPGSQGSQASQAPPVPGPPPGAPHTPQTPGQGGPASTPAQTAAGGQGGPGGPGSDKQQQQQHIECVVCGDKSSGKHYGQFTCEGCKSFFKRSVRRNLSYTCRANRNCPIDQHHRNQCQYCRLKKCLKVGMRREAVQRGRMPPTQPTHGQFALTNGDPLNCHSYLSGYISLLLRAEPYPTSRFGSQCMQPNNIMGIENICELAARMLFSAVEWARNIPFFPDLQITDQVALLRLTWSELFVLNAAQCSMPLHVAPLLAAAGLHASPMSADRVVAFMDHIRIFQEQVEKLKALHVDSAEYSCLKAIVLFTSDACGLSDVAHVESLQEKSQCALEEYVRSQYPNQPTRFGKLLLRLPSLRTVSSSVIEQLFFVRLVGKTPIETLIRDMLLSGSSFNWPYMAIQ
# Gli-Sufu antag = Gli-Sufu pathway antagonists, primary screen, luciferase luminescence, Sufu-KO-LIGHT cells, uHTS; Sufu-KO-LIGHT fibroblasts, Gli luciferase reporter luminescence; inhibition, % at 5 µM; 0.74% of 340,000 active;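 active = inhibition above about 55%, limit read from the data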
# GalR3 antagonist = GalR3 antagonists in HEK293 cells, primary screen, cell-based, fluorescence readout; Galanin receptor type 3 (Homo sapiens), O60755; HEK293 GalR3-CNG cAMP membrane potential fluorescence; galR3 body fused to GalR1 C-terminus; inhibition, % at 3 µM; 0.44% of 360,000 active; AID 651719, 2012;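 active = inhibition above the screen-wide average plus 3 SD, cut at about 13% in these data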;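 note: forskolin and galanin both at EC90 stimulate the cells; cAMP rise reported by CNG channel membrane potential dye signal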
# Jurkat NFkB inh = inhibitors of induced NF-kB luciferase reporter, primary screen, TCR NF-kB activation inhibitor project, cell-based, luminescence, uHTS; inhibition, % at 4 µM; Jurkat, PMA/ionomycin-induced NF-kB luciferase reporter; 0.53% of 330,000 active; AID 435003, 2010; in the data active = inhibition above about 50%
# 697 NFkB conf = PMA/ionomycin-induced NF-kB reporter inhibitors, 697 retest, confirmation, B-cell NF-kB inhibitor project, cell-based, luminescence, single concentration; inhibition, % at 4 µM; 697 B-cell NF-kB luciferase, 16 h; shares compounds with 697 NFkB inh; AID 449746, 2010; 35% of 2,000 active; in the data active = inhibition mostly above about 28%, no sharp cut-off; inactive = mostly below about 22%
# Hits are given with their value; . = inactive; / = no result given.
SMILES,697 NFkB inh,COUP-TFII inh,Gli-Sufu antag,GalR3 antagonist,Jurkat NFkB inh,697 NFkB conf
O=C(NCc1ccccc1)O[C@H]1CC[C@@]23CCCN2C(=O)CCC[C@H]3C1,/,.,/,/,/,/
Cc1ccccc1NC(=O)CN(C)S(=O)(=O)c1ccc(-c2ccc(=O)[nH]n2)s1,.,.,.,.,.,/
Cc1cc(C)nc(NC2=NCC(=O)N2c2ccc(F)c(Cl)c2)n1,40,.,.,.,.,.
CCCCNC(=O)C[C@@H]1C(=O)N2CCCC3=C2[C@@]1(C(=O)OCC)CCC3,/,.,/,/,/,/
Cc1ccccc1Nc1c(-c2ccc(N3CCOCC3)cc2)nc2cnccn12,.,.,.,.,.,/
CC(C)COc1cccc(-c2cc(C(=O)N/N=C/c3ccncc3)c3ccccc3n2)c1,.,.,.,.,.,.
C[C@H]1[C@@H](OC(=O)NCc2cccs2)CC[C@@]23CCCN2C(=O)CCC[C@@H]13,/,.,/,/,/,/
Cn1c(CN2CCCC2)nc2cc(NC(=O)c3ccc(Cl)cc3)ccc21,.,.,.,.,.,/
O=C(CSc1nn(-c2ccccc2)c(=S)s1)Nn1cnnc1,.,.,.,.,.,/
C[C@@]12C(=O)Nc3ccc(Br)cc3C(=O)N1[C@H]1c3cc(Br)ccc3OC[C@@H]1[C@@H]2c1ccccc1,.,.,.,.,.,/
O=C(Oc1cccc(/C=N/Nc2nc(N3CCOCC3)nc(N3CCOCC3)n2)c1)c1ccco1,44.3,.,.,.,.,24.6
Cc1noc(C)c1COc1ccc(CC(=O)NCCc2ccccn2)cc1,.,.,.,.,.,/
CCOC(=O)[C@H]1[C@H]2COc3ccccc3[C@@H]2N2C(=O)c3ccc(C)cc3NC(=O)[C@@]12C,36.1,.,.,.,.,.
COc1ccc(-c2ccc(OC)c([C@H]3[C@H]4C=CC[C@@H](C)[C@@H]4C(=O)N3Cc3ccccc3)c2)cc1,54,.,.,.,.,39
CCOc1ccc(-n2c(SCC(=O)Nc3ccc4c(c3)OCCO4)nc3c(c2=O)SCC3)cc1,37.8,.,.,.,.,32.3
CN(Cc1ccccc1)C(=O)OCc1cn(Cc2c(F)cccc2F)nn1,/,.,/,/,/,/
COc1ccc(N2C(=O)CN=C2Nc2nc(C)cc(C)n2)cc1OC,.,.,.,.,.,/
OC(COc1ccccc1)CN1CCN(Cc2ccc3c(c2)OCO3)CC1 (stereo not given),.,.,.,.,.,/
Cc1cc(C)cc(NC(=O)/C(C#N)=C/c2cn(CC(=O)NCc3ccco3)c3ccccc23)c1,41,.,.,.,.,.
COc1ccccc1CCNC(=O)C1CCC(=O)N(Cc2cccc(F)c2)C1 (stereo not given),.,.,.,.,.,/
COc1cc(OC)c2c(-c3cccc(-c4ccc(N(C)C)cc4)c3)cc(=O)oc2c1,.,.,.,.,/,.
Oc1ccc(C=Nc2ccccc2-c2nc3ccccc3[nH]2)c(O)c1,.,.,.,.,.,/
COc1ccc(-c2nc(NC(=O)c3n[nH]c(=O)c4ccccc34)sc2C)cc1,.,.,.,.,.,.
C[C@@H]1COc2cc(N3CCCC3)ccc2S(=O)(=O)N1C,/,.,/,/,/,/
Oc1ccccc1C=Nc1ccccc1-c1nc2ccccc2[nH]1,.,.,.,.,.,.
SMILES,697 NFkB inh,COUP-TFII inh,Gli-Sufu antag,GalR3 antagonist,Jurkat NFkB inh,697 NFkB conf
O=C1C=C(O)c2cccc(O)c2C1=O,.,.,.,.,.,/
Cc1csc(NC(=O)c2cc3ccccc3o2)n1,35.8,.,.,.,.,.
CC(C)C(=O)Nc1cccc(-c2nc3ccccc3o2)c1,.,.,.,.,.,/
Cc1nonc1CC(=O)NC1CCCc2c1cnn2-c1ccc(F)cc1F (stereo not given),.,.,.,.,.,/
COc1ccc2c(c1OC)C(=O)OC2Nc1ccccn1 (stereo not given),35,.,.,.,.,.
CCn1c(=O)cc(SCC(=O)N2CCOCC2)c2ccccc21,42,.,.,.,.,45
NC(=O)CSC1=N/C(=C\c2ccco2)C(=O)N1c1ccc(OC(F)F)cc1,.,.,.,.,.,/
CCCCN(CC)C(=O)c1cc2cc3ccc(OC)cc3nc2o1,.,.,.,.,.,/
O=C(CSc1nnc(-c2ccccc2)n1Cc1ccco1)Nc1ccc(OCc2ccccc2)cc1,/,.,/,/,/,/
O=C(Cc1ccc(-c2ccccc2)cc1)NCc1cccnc1,.,.,.,.,.,/

# Compound activity as filed in PubChem.
